According to publication PMC7862700, “An all-to-all approach to the identification of sequence-specific readers for epigenetic DNA modifications on cytosine”:

Experiments:
Test in all cases: DAPPL (digital affinity profiling via proximity ligation, sequencing); 10 mM Tris-HCl pH 7.5, 50 mM NaCl, 1 mM DTT, 4% glycerol, room temperature, 30 min; GST-TFs on glutathione beads, 16-mer random dsDNA library, 0.1% formaldehyde crosslink after washing; high values mean tight binding
Details in all cases: protein: recombinant; tags: N-terminal GST; dsDNA, one strand shown
ERF = biological target: T1, ERF (Homo sapiens, UniProt P50548 1-548)
T1 sequence: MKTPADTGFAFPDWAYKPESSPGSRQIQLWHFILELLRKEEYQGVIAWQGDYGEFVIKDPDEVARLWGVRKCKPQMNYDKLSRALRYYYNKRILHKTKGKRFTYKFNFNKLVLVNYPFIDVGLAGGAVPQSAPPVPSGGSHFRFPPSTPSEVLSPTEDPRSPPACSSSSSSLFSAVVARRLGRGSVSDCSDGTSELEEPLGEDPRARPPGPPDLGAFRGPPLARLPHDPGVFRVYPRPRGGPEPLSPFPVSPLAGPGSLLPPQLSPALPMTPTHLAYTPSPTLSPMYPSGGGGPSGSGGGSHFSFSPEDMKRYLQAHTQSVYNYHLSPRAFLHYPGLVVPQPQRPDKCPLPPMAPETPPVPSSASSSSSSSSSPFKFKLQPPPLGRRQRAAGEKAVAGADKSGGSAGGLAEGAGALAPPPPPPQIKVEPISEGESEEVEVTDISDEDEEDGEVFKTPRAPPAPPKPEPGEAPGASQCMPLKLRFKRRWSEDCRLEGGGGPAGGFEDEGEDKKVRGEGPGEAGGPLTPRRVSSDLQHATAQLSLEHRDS
Method in brief: (§1)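 Sequencing on an Illumina NextSeq500 followed washing, crosslinking with 0.1% formaldehyde, proximity ligation (BsaI/T4 ligase, 1 h, 37 °C) and PCR amplification of pools that had been incubated for 30 min at room temperature with 200 nmole of a random double-stranded 16-mer DNA library in Tris/NaCl/DTT/glycerol buffer. Each pool held DNA-barcoded human transcription factors, expressed in yeast as GST fusions and captured on glutathione beads, plus a tag-only sample. Binding signal is a hexamer's read frequency for a factor divided by its frequency in the tag-only sample.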

ETV3L = biological target: T2, ETV3L (Homo sapiens, UniProt Q6ZN32 1-361)
T2 sequence: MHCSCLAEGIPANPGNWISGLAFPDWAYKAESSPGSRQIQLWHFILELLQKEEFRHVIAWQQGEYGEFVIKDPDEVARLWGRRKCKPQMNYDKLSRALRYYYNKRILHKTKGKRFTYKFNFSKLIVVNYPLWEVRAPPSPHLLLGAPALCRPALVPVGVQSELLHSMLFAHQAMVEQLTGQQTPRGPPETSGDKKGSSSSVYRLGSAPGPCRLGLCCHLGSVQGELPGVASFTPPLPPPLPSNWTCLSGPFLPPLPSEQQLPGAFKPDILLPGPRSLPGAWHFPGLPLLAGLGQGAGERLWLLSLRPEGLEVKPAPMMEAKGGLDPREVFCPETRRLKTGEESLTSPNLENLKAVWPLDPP
Method in brief: as §1

ETS2 = biological target: T3, ETS2 (Homo sapiens, UniProt P15036 1-469)
T3 sequence: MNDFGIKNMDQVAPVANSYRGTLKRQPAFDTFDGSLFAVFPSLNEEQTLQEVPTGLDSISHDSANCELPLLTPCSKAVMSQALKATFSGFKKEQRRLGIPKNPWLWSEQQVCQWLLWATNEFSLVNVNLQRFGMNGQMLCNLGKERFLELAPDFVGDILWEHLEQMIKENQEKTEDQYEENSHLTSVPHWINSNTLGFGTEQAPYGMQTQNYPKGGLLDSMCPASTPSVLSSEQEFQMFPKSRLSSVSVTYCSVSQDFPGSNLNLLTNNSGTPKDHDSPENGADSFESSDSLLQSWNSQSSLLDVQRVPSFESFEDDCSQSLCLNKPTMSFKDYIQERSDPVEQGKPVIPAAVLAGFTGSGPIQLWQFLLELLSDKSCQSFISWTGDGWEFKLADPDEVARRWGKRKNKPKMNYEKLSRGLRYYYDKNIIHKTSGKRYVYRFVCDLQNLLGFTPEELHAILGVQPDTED
Method in brief: as §1

SPDEF = biological target: T4, SPDEF (Homo sapiens, UniProt O95238 1-335)
T4 sequence: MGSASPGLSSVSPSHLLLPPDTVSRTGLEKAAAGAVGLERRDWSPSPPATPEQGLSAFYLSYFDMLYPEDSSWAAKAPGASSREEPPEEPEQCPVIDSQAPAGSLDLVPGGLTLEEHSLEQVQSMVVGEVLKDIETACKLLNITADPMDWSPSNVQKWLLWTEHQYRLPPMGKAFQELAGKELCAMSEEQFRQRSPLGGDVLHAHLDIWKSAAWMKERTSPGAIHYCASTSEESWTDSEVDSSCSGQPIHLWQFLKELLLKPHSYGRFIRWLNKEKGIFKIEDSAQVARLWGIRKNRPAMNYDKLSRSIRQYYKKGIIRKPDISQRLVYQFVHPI
Method in brief: as §1

ETV7 = biological target: T5, ETV7 (Homo sapiens, UniProt Q9Y603 1-341)
T5 sequence: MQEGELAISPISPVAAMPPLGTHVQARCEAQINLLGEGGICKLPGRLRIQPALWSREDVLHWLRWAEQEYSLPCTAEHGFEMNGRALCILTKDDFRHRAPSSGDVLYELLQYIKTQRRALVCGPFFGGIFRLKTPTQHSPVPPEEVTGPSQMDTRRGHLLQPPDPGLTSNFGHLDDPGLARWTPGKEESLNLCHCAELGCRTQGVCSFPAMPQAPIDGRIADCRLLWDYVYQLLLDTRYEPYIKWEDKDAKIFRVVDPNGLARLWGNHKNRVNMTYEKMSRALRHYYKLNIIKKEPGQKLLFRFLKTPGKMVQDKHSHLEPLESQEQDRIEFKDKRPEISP
Method in brief: as §1

ELF5 = biological target: T6, ELF5 (Homo sapiens, UniProt Q9UKW6-2 1-255)
T6 sequence: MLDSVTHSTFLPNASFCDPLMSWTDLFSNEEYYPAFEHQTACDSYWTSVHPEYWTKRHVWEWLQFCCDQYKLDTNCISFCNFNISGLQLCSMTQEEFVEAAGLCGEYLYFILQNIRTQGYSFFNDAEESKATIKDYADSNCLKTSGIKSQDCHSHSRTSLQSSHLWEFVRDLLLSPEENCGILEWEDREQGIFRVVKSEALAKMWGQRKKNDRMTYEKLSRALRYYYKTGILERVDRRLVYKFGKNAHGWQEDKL
Method in brief: as §1

ETV3 = biological target: T7, ETV3 (Homo sapiens, UniProt P41162-2 1-143)
T7 sequence: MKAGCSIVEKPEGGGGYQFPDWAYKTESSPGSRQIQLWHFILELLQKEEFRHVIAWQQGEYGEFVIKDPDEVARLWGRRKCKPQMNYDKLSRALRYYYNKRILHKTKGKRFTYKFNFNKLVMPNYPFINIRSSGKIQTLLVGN
Method in brief: as §1

ETV6 = ETV6 (Homo sapiens, UniProt P41212 1-452)
Sequence of ETV6 (P41212 whole entry): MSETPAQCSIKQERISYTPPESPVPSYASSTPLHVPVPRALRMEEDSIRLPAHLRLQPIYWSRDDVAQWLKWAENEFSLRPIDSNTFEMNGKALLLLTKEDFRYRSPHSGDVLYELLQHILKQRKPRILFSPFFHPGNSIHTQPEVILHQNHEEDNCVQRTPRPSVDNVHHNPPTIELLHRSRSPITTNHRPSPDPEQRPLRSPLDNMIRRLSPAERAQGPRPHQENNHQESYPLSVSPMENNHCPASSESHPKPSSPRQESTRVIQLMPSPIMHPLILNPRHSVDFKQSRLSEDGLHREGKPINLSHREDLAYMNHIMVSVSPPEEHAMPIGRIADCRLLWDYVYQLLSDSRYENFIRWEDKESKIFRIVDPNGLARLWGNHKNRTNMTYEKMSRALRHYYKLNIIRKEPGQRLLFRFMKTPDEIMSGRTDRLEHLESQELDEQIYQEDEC
Method in brief: as §1

Sequence	binding signal (ERF)	binding signal (ETV3L)	binding signal (ETS2)	binding signal (SPDEF)	binding signal (ETV7)	binding signal (ELF5)	binding signal (ETV3)	binding signal (ETV6)
TCATTT	1.37 fold enrichment (6-mer frequency, TF over GST control)	1.47 fold enrichment (6-mer frequency, TF over GST control)	1.41 fold enrichment (6-mer frequency, TF over GST control)	1.22 fold enrichment (6-mer frequency, TF over GST control)	1.37 fold enrichment (6-mer frequency, TF over GST control)	1.32 fold enrichment (6-mer frequency, TF over GST control)	1.3 fold enrichment (6-mer frequency, TF over GST control)	1.35 fold enrichment (6-mer frequency, TF over GST control)
GTCCTA	1.32 fold enrichment (6-mer frequency, TF over GST control)	1.12 fold enrichment (6-mer frequency, TF over GST control)	1.11 fold enrichment (6-mer frequency, TF over GST control)	1.29 fold enrichment (6-mer frequency, TF over GST control)	1.29 fold enrichment (6-mer frequency, TF over GST control)	1.14 fold enrichment (6-mer frequency, TF over GST control)	1.25 fold enrichment (6-mer frequency, TF over GST control)	1.13 fold enrichment (6-mer frequency, TF over GST control)
GTAAAA	1.13 fold enrichment (6-mer frequency, TF over GST control)	1.14 fold enrichment (6-mer frequency, TF over GST control)	1.13 fold enrichment (6-mer frequency, TF over GST control)	1.09 fold enrichment (6-mer frequency, TF over GST control)	1.18 fold enrichment (6-mer frequency, TF over GST control)	1.18 fold enrichment (6-mer frequency, TF over GST control)	1.16 fold enrichment (6-mer frequency, TF over GST control)	1.14 fold enrichment (6-mer frequency, TF over GST control)
TGCCTC	1.4 fold enrichment (6-mer frequency, TF over GST control)	1.32 fold enrichment (6-mer frequency, TF over GST control)	1.22 fold enrichment (6-mer frequency, TF over GST control)	1.39 fold enrichment (6-mer frequency, TF over GST control)	1.35 fold enrichment (6-mer frequency, TF over GST control)	1.4 fold enrichment (6-mer frequency, TF over GST control)	1.39 fold enrichment (6-mer frequency, TF over GST control)	1.36 fold enrichment (6-mer frequency, TF over GST control)
TTTGAC	1.49 fold enrichment (6-mer frequency, TF over GST control)	1.35 fold enrichment (6-mer frequency, TF over GST control)	1.33 fold enrichment (6-mer frequency, TF over GST control)	1.48 fold enrichment (6-mer frequency, TF over GST control)	1.58 fold enrichment (6-mer frequency, TF over GST control)	1.34 fold enrichment (6-mer frequency, TF over GST control)	1.38 fold enrichment (6-mer frequency, TF over GST control)	1.4 fold enrichment (6-mer frequency, TF over GST control)
ACTTTA	1.12 fold enrichment (6-mer frequency, TF over GST control)	1.26 fold enrichment (6-mer frequency, TF over GST control)	1.25 fold enrichment (6-mer frequency, TF over GST control)	1.08 fold enrichment (6-mer frequency, TF over GST control)	1.29 fold enrichment (6-mer frequency, TF over GST control)	1.15 fold enrichment (6-mer frequency, TF over GST control)	1.19 fold enrichment (6-mer frequency, TF over GST control)	1.18 fold enrichment (6-mer frequency, TF over GST control)
TAAGTT	1.18 fold enrichment (6-mer frequency, TF over GST control)	1.4 fold enrichment (6-mer frequency, TF over GST control)	1.38 fold enrichment (6-mer frequency, TF over GST control)	1.42 fold enrichment (6-mer frequency, TF over GST control)	1.36 fold enrichment (6-mer frequency, TF over GST control)	1.29 fold enrichment (6-mer frequency, TF over GST control)	1.27 fold enrichment (6-mer frequency, TF over GST control)	1.49 fold enrichment (6-mer frequency, TF over GST control)
TTTATA	1.4 fold enrichment (6-mer frequency, TF over GST control)	1.42 fold enrichment (6-mer frequency, TF over GST control)	1.4 fold enrichment (6-mer frequency, TF over GST control)	1.3 fold enrichment (6-mer frequency, TF over GST control)	1.43 fold enrichment (6-mer frequency, TF over GST control)	1.27 fold enrichment (6-mer frequency, TF over GST control)	1.32 fold enrichment (6-mer frequency, TF over GST control)	1.38 fold enrichment (6-mer frequency, TF over GST control)
TCTTCC	2.26 fold enrichment (6-mer frequency, TF over GST control)	2.66 fold enrichment (6-mer frequency, TF over GST control)	2.8 fold enrichment (6-mer frequency, TF over GST control)	2.45 fold enrichment (6-mer frequency, TF over GST control)	2.35 fold enrichment (6-mer frequency, TF over GST control)	4.14 fold enrichment (6-mer frequency, TF over GST control)	2.74 fold enrichment (6-mer frequency, TF over GST control)	2.8 fold enrichment (6-mer frequency, TF over GST control)
CTTGCT	1.36 fold enrichment (6-mer frequency, TF over GST control)	1.37 fold enrichment (6-mer frequency, TF over GST control)	1.21 fold enrichment (6-mer frequency, TF over GST control)	1.23 fold enrichment (6-mer frequency, TF over GST control)	1.52 fold enrichment (6-mer frequency, TF over GST control)	1.27 fold enrichment (6-mer frequency, TF over GST control)	1.33 fold enrichment (6-mer frequency, TF over GST control)	1.36 fold enrichment (6-mer frequency, TF over GST control)
CCTTGC	1.43 fold enrichment (6-mer frequency, TF over GST control)	1.42 fold enrichment (6-mer frequency, TF over GST control)	1.22 fold enrichment (6-mer frequency, TF over GST control)	1.34 fold enrichment (6-mer frequency, TF over GST control)	1.41 fold enrichment (6-mer frequency, TF over GST control)	1.28 fold enrichment (6-mer frequency, TF over GST control)	1.35 fold enrichment (6-mer frequency, TF over GST control)	1.21 fold enrichment (6-mer frequency, TF over GST control)
TGGTTT	1.53 fold enrichment (6-mer frequency, TF over GST control)	1.51 fold enrichment (6-mer frequency, TF over GST control)	1.54 fold enrichment (6-mer frequency, TF over GST control)	1.49 fold enrichment (6-mer frequency, TF over GST control)	1.44 fold enrichment (6-mer frequency, TF over GST control)	1.54 fold enrichment (6-mer frequency, TF over GST control)	1.52 fold enrichment (6-mer frequency, TF over GST control)	1.67 fold enrichment (6-mer frequency, TF over GST control)
